# Source: ChEMBL document CHEMBL4888484, “Replenishing the malaria drug discovery pipeline: Screening and hit evaluation of the MMV Hit Generation Library 1 (HGL1) against asexual blood stage Plasmodium falciparum ,using a nano luciferase reporter read-out” (2022)
# About 540 (0.36%) of roughly 150,000 compounds showed an effect of 50% or more. The sample as a whole holds a higher share of strong results than the screen did.
# Tested on: Plasmodium falciparum
# Assay: Primary screen in NF54 nanoGlo assay, in single point, at 2uM, 72h; a lower Z score goes with more inhibition
# Type: functional, Erythrocyte
# Conditions: timepoint 72 hour
Compound,% Inhibition [%],Z score
COc1ccc(-c2cc3nc(C)cc(N4CCN(C/C=C/c5ccccc5)CC4)n3n2)cc1OC,51,-9.31
Cc1c(C(=O)NC2CC2)cc(-c2ccccc2)n1C,55,0.53
O=C(Nc1nncs1)c1occc1-c1ccccc1,-6,0.51
CCN1C[C@]2(CCCN(C(=O)c3ccccc3N3CCCC3)C2)CCC1=O,7,-1.03
CC(C)N(CC(=O)Nc1nccs1)C(=O)COCc1ccccc1,-7,0.71
COc1cc2ccc1OCC(=O)N[C@@H](C)C(=O)N(C)CCCCN(C(=O)c1cc(Cl)cn1C)CCCNC2=O,-24,3.05
Cc1ccc(S(=O)(=O)Nc2c(S(=O)(=O)c3ccc(C)cc3)c3nc4ccccc4nc3n2C[C@H]2CCCO2)cc1,48,-4.28
CCc1ccc(-c2cc(C(=O)Nc3ccc4nc(NS(C)(=O)=O)sc4c3)[nH]n2)cc1,-13,1.27
Cc1nc(CNc2ccc(S(=O)(=O)CCO)cc2)cs1,-22,4.06
CCc1nsc(N2CC(C)N(CC#N)C(C)C2)n1 (stereo not given),-3,0.45
N#C[C@@H](C(=O)c1cc2ccccc2[nH]1)c1nc2ccccc2s1,16,-2.03
O=C(c1ccccc1C(F)(F)F)N1CC2(CCOC2)C1,5,-0.56
Cc1ccc[n+](Cc2ccc3ccccc3n2)c1,59,-7.89
C[C@H]1NC(=O)N(c2cccc(C#N)c2)C1=O,-4,0.53
CN(Cc1ccsc1)C(=O)c1cccs1,-2,0.22
CC(C)NC(=O)CN(C)CC(=O)Nc1cc(C2CCCC2)nn1-c1ccccc1,1,-0.16
Cc1n[nH]c(C)c1CCCN(C)C(=O)c1cn2cccnc2n1,4,-0.72
Cc1cccc2c(-c3cccc(C(N)=O)n3)c[nH]c12,-6,1.19
Cc1nnc(-c2ccco2)c2cn(-c3ccc(Cl)cc3)nc12,69,1
Cc1cc(C)c(CNC(=O)c2cnn(C)c2C)c(=O)[nH]1,-9,1.13
Cc1cccc(OC2CN([C@@H](C)CCN(C)C)C2)c1,-19,2.04
Nc1c(S(=O)(=O)c2ccc(Cl)cc2)c2nc3ccccc3nc2n1Cc1ccc(F)cc1,-2,0.21
Cc1cnn(C)c1CN1CCOC[C@H]1c1nc(-c2ccccc2)no1,16,-2.06
Cc1ccn2c(C(=O)NCc3cc(F)ccc3C)nnc2n1,-17,3.23
C1=Cn2nc(/C=C/c3c[nH]c4ccccc34)nc2-c2ccccc2O1,-30,3.55
COc1cc(C2N[C@H](C(=O)O)Cc3c2[nH]c2ccccc32)ccc1OCc1ccccc1 (stereo not given in full),-3,0.42
Oc1ccc(-c2cc(O)cc(CC[C@H]3CCCCN3)c2)nc1,-14,1.77
Cc1cn2nc(C(=O)NCCc3ccccc3)cc2c(=O)[nH]1,3,-0.45
CCn1cnnc1NC(=O)c1cc(C)sn1,1,-0.12
O=C1NCCCOc2cccc(c2)[C@H]2c3ccc(cc3CCN2C(=O)CCN2CCOCC2)Oc2ccc(O)c1c2,39,-8.79
